# Measurements from PubChem BioAssay.
# Active and inactive are the calls of the source. Unless noted, the rule behind the calls is not given here.
# Key:
# [1] = system: Wnt5a (protein binding on small-molecule microarray); experiment: Wnt5a binders on small-molecule microarray, primary screen, biophysical, 635/667 nm fluorescence (AID 1142); conditions: 635 nm fluorescence, higher = more signal;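 note: fluorescence read at 667 nm with signal to noise per printed feature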
# [2] = cell viability in Huh7 cells, primary screen, cytotoxicity control for HCV replication inhibitor project, CellTiter-Glo luminescence, basal, 48 h (AID 1143); conditions: Huh7 HCV replicon, higher = more signal, called active from +8 up or from −8 down;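 note: Huh7 hepatoma cells carrying a hepatitis C replication reporter with no stimulus; test concentration not given here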
# [3] = P. aeruginosa biofilm formation inhibitors, primary screen, PAO1 strain, BacTiter-Glo luminescence, LB-PBS (AID 1144); conditions: 12 h, higher = more signal
# [4] = CREB reporter modulators without forskolin, primary screen, cell-based, PC12, CRE-LacZ reporter, unstimulated (AID 1145); conditions: no forskolin, luminescence, 4.5 h, higher = more signal, called active from +8 up or from −8 down
# [5] = CREB reporter modulators under forskolin, primary screen, cell-based, PC12, CRE-LacZ reporter, forskolin-stimulated (AID 1146); conditions: luminescence, 4.5 h, higher = more signal, called active from +8 up or from −8 down;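 note: PC12 cells with 6xCRE LacZ reporter stimulated by forskolin 10 µM; beta-galactosidase reporter signal reflecting CREB driven transcription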
# [6] = biological target: Streptavidin (Streptomyces avidinii) (UniProt P22629); experiment: streptavidin binders on small-molecule microarray, primary screen, artefact control for SMM compound annotation, biophysical, 635/667 nm fluorescence (AID 1147); conditions: streptavidin binding, higher = more signal;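 note: signal reflects streptavidin binding to arrayed compounds as a control protein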
# Chain of Streptavidin (Streptomyces avidinii) (P22629 whole entry, looked up): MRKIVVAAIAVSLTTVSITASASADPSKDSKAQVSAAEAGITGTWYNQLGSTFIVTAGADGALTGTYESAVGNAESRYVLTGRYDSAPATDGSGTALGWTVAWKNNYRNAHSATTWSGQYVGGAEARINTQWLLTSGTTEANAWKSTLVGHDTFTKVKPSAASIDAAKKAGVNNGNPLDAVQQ
# [7] = small-molecule binders of probe aInhba, primary screen, biochemical, small-molecule microarray, 635/667 nm fluorescence (AID 1148); conditions: higher = more signal;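 note: score merges 667nm spot fluorescence with signal-to-noise for antibody binding to printed compounds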
# [8] = biological target: Torsin-1A (Homo sapiens) (UniProt O14656); experiment: torsin A binders from cell lysate, primary screen, small-molecule microarray, wild-type, 635/667 nm (AID 1149); conditions: COS7 hTOR1A-WT lysate, 635 nm fluorescence, higher = more signal
# Chain of Torsin-1A (Homo sapiens) (O14656 whole entry, looked up): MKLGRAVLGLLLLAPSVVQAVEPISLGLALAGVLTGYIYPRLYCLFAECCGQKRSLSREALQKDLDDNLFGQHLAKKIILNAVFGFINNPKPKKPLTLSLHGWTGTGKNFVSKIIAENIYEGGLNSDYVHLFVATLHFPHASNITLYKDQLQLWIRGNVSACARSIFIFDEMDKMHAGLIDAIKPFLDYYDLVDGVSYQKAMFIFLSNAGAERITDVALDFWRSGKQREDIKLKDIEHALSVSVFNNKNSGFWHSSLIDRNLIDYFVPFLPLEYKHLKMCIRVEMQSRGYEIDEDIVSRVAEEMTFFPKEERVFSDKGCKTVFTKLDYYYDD
# [9] = biological target: Torsin-1A (Homo sapiens) (UniProt O14656); experiment: small-molecule binders of mutant TOR1A in lysate, primary screen, cell lysate, small-molecule microarray, COS7 lysate, 635/667 nm fluorescence (AID 1150); conditions: COS7 hTOR1A mutant lysate, 635 nm fluorescence, higher = more signal;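 note: score pools 667 nm emission and signal to noise measuring lysate protein binding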
# [10] = system: Sonic hedgehog protein (Shh); experiment: small-molecule binders of Shh protein, primary screen, biochemical, small-molecule microarray, 635/667 nm fluorescence (AID 1151); conditions: small-molecule microarray binding, 635 nm fluorescence; higher = more signal;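 note: Shh protein binding to compounds spotted on small-molecule microarray slides; score combines spot fluorescence intensity with signal-to-noise across triplicate slides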
# [11] = E. coli DRC41 culture turbidity changes, primary screen, E. coli filamentation inducer project, strain DRC41, OD650, 48 h (AID 1152);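 note: E. coli MC1000 strain DRC41 lacking acrAB efflux pump and sulA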; conditions: E. coli DRC41 (acrAB sulA), higher = more signal, called active from +8 up or from −8 down
# [12] = small-molecule binders of probe aLefty1, primary screen, biochemical, small-molecule microarray, 635/667 nm fluorescence (AID 1153); conditions: higher = more signal;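 note: score merges spot fluorescence with signal-to-noise ratio from the scanned slide images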
# [13] = PSAC antagonists in infected red cells, primary screen, cell-based, P. falciparum Indochina, OD700, 1 h (AID 1154); conditions: P. falciparum Indochina infected RBC osmotic lysis, higher = more signal, called active from +8 up or from −8 down
# [14] = PSAC antagonists in infected red cells, primary screen, cell-based, P. falciparum Indochina, OD700, 2 h (AID 1155);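 note: lysis reports solute entry through the parasite surface anion channel PSAC; channel blockers reduce lysis of infected cells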; conditions: P. falciparum Indochina infected erythrocytes, osmotic lysis OD700; higher = more signal, called active from +8 up or from −8 down
# [15] = osmotic lysis modulators in infected erythrocytes, primary screen, PSAC antagonist project, cell-based, P. falciparum Indochina, OD700, 3 h (AID 1156); conditions: higher = more signal, called active from +8 up or from −8 down
# [16] = PSAC antagonists in infected red cells, primary screen, cell-based, P. falciparum Indochina, OD700, 18 h (AID 1157); conditions: P. falciparum Indochina infected erythrocytes, osmotic lysis OD700, 18 h; higher = more signal, called active from +8 up or from −8 down
# [17] = modulators of S6 phosphorylation in cells, primary screen, cell-based, A549, cytoblot, luminescence, serum-stimulated (AID 1158); conditions: A549 phospho-S6 cytoblot, 5 h, higher = more signal;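 note: serum-stimulated A549 lung adenocarcinoma cells; signal is phosphorylated S6 detected by cytoblot immunostaining with HRP secondary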
# [18] = biological target: NADPH oxidase 2 (Homo sapiens) (UniProt P04839); experiment: NOX2-dependent H2O2 signal modulators, primary screen, NOX inhibitor project, cell-based, HEK293-NOX2, PMA-stimulated, Amplex Red fluorescence (AID 1159); conditions: 45 min, higher = more signal, called active from +8 up or from −8 down; note: test concentration not given here
# Chain of NADPH oxidase 2 (Homo sapiens) (P04839 whole entry, looked up): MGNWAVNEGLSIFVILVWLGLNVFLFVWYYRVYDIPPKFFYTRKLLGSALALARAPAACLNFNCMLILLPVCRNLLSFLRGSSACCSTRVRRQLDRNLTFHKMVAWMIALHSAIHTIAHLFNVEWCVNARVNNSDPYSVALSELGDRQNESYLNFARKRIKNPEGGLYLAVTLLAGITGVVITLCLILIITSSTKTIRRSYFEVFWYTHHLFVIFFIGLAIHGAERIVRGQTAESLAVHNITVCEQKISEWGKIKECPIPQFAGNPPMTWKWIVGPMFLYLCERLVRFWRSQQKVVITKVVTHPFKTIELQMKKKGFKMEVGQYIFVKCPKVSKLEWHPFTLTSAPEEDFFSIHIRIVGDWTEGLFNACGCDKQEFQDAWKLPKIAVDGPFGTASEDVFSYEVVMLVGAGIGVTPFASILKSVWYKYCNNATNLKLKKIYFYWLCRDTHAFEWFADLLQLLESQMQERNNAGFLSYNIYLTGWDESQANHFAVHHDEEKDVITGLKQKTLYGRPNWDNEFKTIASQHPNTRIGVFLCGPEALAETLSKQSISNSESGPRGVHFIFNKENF
# [19] = biological target: NADPH oxidase 4 (Homo sapiens) (UniProt Q9NPH5); experiment: NOX4-dependent H2O2 signal modulators, primary screen, NOX inhibitor project, cell-based, HEK293-NOX4, tetracycline-induced, Amplex Red fluorescence (AID 1160); conditions: 45 min, higher = more signal, called active from +8 up or from −8 down
# Chain of NADPH oxidase 4 (Homo sapiens) (Q9NPH5 whole entry, looked up): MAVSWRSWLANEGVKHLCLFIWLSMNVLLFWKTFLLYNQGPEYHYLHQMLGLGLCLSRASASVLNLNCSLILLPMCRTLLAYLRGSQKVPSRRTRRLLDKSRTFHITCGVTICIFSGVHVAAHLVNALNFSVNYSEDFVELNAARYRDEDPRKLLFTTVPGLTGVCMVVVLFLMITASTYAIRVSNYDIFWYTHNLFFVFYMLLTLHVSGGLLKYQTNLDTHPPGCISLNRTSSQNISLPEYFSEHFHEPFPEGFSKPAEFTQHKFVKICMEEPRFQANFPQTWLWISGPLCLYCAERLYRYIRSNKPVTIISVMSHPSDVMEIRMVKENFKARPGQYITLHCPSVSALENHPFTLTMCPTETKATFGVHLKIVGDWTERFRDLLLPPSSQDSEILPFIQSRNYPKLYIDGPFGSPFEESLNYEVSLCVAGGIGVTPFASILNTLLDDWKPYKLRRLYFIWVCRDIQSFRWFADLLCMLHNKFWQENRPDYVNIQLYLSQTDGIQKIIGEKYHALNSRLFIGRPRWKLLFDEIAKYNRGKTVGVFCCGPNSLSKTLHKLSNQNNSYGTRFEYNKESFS
# [20] = biological target: NADPH oxidase 5 (Homo sapiens) (UniProt Q96PH1); experiment: NOX5-dependent H2O2 signal modulators, primary screen, NOX inhibitor project, cell-based, HEK293-NOX5, Amplex Red fluorescence (AID 1161); conditions: HEK293-NOX5, ionomycin, 45 min, higher = more signal
# Chain of NADPH oxidase 5 (Homo sapiens) (Q96PH1 whole entry, looked up): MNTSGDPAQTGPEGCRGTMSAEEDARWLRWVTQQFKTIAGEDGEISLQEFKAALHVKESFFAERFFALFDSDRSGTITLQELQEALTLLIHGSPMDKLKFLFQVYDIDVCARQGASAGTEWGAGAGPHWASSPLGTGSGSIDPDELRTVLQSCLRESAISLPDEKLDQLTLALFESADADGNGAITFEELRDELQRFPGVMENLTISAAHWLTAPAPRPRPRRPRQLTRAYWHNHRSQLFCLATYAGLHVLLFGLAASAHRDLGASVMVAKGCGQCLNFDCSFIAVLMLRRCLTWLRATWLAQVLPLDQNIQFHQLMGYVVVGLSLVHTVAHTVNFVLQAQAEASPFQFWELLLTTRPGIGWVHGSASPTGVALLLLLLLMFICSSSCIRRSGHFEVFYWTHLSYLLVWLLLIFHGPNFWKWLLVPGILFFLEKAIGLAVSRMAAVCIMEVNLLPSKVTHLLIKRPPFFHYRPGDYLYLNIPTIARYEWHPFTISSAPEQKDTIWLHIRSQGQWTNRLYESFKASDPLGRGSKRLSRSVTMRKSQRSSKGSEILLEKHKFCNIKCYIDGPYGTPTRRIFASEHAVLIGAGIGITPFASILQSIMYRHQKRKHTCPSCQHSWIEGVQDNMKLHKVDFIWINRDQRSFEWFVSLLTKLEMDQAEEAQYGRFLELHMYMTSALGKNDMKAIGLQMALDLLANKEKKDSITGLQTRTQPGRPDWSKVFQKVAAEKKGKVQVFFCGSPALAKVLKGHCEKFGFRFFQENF
SMILES,composite z-score [1],z-score [2],z-score [3],z-score [4],z-score [5],composite z-score [6],composite z-score [7],composite z-score [8],composite z-score [9],composite z-score [10],z-score [11],composite z-score [12],z-score [13],z-score [14],z-score [15],z-score [16],z-score [17],z-score [18],z-score [19],z-score [20]
Cc1ccccc1C(O)C1C=CC2C(=O)N(C)C(=O)C2N1Nc1ccc([N+](=O)[O-])cc1[N+](=O)[O-] (stereo not given),0.483,-0.157 (inactive),0.262 (inactive),0.443 (inactive),0.57 (inactive),1.04,0.138,-0.0091,0.94,-0.457,-1.68 (inactive),0.591,4.34 (inactive),1.7 (inactive),1.06 (inactive),0.95 (inactive),-1.32,-0.824 (inactive),-1.23 (inactive),0.487
CCCN1C(=O)[C@@]2(Cc3ccccc3)N=C(c3ccc(OCCCO)cc3)O[C@H]2c2ccccc21,0.421,-5.03 (inactive),-0.657 (inactive),1.61 (inactive),-0.979 (inactive),-0.0407,0.215,1.06,0.884,1.72,0.299 (inactive),0.572,32.7 (active),33.7 (active),3.01 (inactive),5.2 (inactive),-0.149,-2.69 (inactive),-0.584 (inactive),-1.79
Cc1ccc(S[C@]2(C(=O)NCCN3CCOCC3)CC(=O)N(C3Cc4ccccc4C3)[C@@H]2c2ccc(CO)cc2)cc1,-0.2,-0.73 (inactive),-0.396 (inactive),-0.152 (inactive),1.3 (inactive),-0.994,-0.125,0.0023,0.206,-0.393,0.293 (inactive),0.482,2.1 (inactive),0.0757 (inactive),0.62 (inactive),0.375 (inactive),-0.348,-0.66 (inactive),-1.82 (inactive),-1.58
CC(C)c1ccc(NN2C(C(O)c3cccs3)C=CC3C(=O)N(c4ccccc4)C(=O)C32)cc1 (stereo not given),0.119,-0.506 (inactive),-0.579 (inactive),0.812 (inactive),0.311 (inactive),1.78,0.152,0.248,0.182,-0.04,-1.5 (inactive),0.498,3.11 (inactive),0.962 (inactive),0.566 (inactive),0.899 (inactive),-1.16,-1.11 (inactive),-3.51 (inactive),-2.9
COCCCNC(=O)[C@@H]1c2ccccc2C(=O)N(c2ccc(C)cn2)[C@H]1c1ccc(CO)cc1,-1.53,-0.17 (inactive),-0.894 (inactive),-0.374 (inactive),-0.563 (inactive),-1.6,-0.159,-2.83,-2.65,-1.2,-0.889 (inactive),-0.0984,1.21 (inactive),-0.205 (inactive),1.74 (inactive),0.205 (inactive),-0.112,0.837 (inactive),-0.797 (inactive),-0.00783
COc1cccc(C)c1NC(=O)O[C@H]1[C@H](OC(=O)Nc2ccccc2)[C@H](OC(=O)Nc2ccccc2)[C@@H](OC)O[C@@H]1CO,0.0166,-5.44 (inactive),0.365 (inactive),0.904 (inactive),-1.49 (inactive),1.69,0.0301,0.513,1.05,0.349,-1.05 (inactive),0.211,7.38 (inactive),1.34 (inactive),-0.446 (inactive),0.89 (inactive),-0.26,0.0936 (inactive),-0.91 (inactive),-0.89
C=C(/C(=C/C[C@@H](OC(=O)c1ccncc1)c1ccccc1OCCO)c1cnc2ccccc2c1)C(C)C,0.816,-8.34 (active),0.556 (inactive),15.6 (active),-0.0321 (inactive),1.67,0.421,0.799,-0.0593,2.22,-0.592 (inactive),0.454,10 (active),4.55 (inactive),-1.59 (inactive),1.44 (inactive),-0.174,-2.57 (inactive),-1.11 (inactive),-2.56
COC(=O)C(CC#Cc1ccc2c(c1)[C@]1(C(=O)N2)[C@H](c2ccccc2OCCO)N2[C@H](c3ccccc3)[C@H](c3ccccc3)OC(=O)[C@H]2[C@@H]1C(=O)Nc1nc2ccccc2s1)C(=O)OC,0.384,-2.07 (inactive),-0.827 (inactive),1.21 (inactive),1.53 (inactive),0.762,0.0633,0.283,0.24,1.46,-1.2 (inactive),0.361,4.68 (inactive),1.71 (inactive),0.103 (inactive),1.77 (inactive),0.334,1.04 (inactive),0.517 (inactive),0.545
COC(=O)[C@@]1(Cc2ccccc2)[C@H]2c3cc(C(=O)N4CCCC4)n(Cc4ccccc4)c3C[C@H]2CN1C(=O)c1ccccc1,0.651,-3.2 (inactive),-0.402 (inactive),1.74 (inactive),-0.0064 (inactive),0.589,0.53,-0.112,-0.0741,-0.606,-1.83 (inactive),0.128,3.6 (inactive),0.945 (inactive),0.365 (inactive),1.03 (inactive),-0.276,-0.218 (inactive),-0.0718 (inactive),-1.23
